JMJD2E inh: JMJD2E (human) inhibition; B2RXH2; JMJD2E catalytic domain, FDH-coupled NADH fluorescence (FDH is formaldehyde dehydrogenase); Potency, µM (doses to about 57.1 µM), for the others: at the top dose activity change, negative = inhibition, hits mostly inhibitors; 230,000 compounds, 1.6% hits; AID 2147; active means well fitted inhibition curve with a large enough effect, not every such curve was filed as active; inconclusive means small, poorly fitted or top-dose-only effect, or another doubt; inactive means no such curve, though single readings can be large or run the other way;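 further: 0% = wells with enzyme and -100% = buffer wells without enzyme; nearly all actives have a fitted effect of over 50% in size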
Target sequence (B2RXH2 1-337 limits assumed): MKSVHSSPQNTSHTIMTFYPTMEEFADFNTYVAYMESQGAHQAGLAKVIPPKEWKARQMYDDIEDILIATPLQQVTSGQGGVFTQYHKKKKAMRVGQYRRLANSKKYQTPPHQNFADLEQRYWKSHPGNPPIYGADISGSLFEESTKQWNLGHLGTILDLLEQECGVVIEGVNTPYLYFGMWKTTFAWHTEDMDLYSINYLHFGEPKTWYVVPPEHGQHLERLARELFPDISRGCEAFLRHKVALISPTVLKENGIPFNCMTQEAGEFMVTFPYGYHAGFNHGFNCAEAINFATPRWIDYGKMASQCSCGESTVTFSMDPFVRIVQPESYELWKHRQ
APE1 inh: blocks human APE1 abasic DNA cleavage; recombinant APE1, TAMRA/BHQ-2 abasic DNA cleavage fluorescence; Potency, µM (series often up to 65.8 µM), for inactives: top-dose activity change, negative = inhibition, hits mostly inhibitors; 350,000 compounds, 0.35% hits; P27695;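 further: plate controls were vehicle for no effect and reference inhibitor for full effect; nearly all actives have a fitted effect of over 55% in size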
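Step 1: APE1 (0.75 nM) with compound, 15 min RT. Step 2: add 50 nM fluorophore/quencher THF duplex. Step 3: three fluorescence reads 60 s apart (525/598 nm); read 3 minus read 1 = reaction progress.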
BLM inh-1: Bloom syndrome helicase (human) inhibition; P54132; recombinant BLM DNA unwinding, fluorescence dequenching; Potency, µM (titrated, usually from 56.1 µM), for inactives: at the highest dose activity change, negative = inhibition, hits mostly inhibitors; 350,000 compounds, 0.2% hits; AID 2528;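 further: plate controls were vehicle for no effect and no enzyme for full effect; nearly all actives have a fitted effect of over 35% in size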
L3MBTL1 inh-1: inhibitors of human L3MBTL1. 230,000 compounds, 0.66% hits. Q9Y468. AID 485360. AlphaScreen L3MBTL1–H3K9me1 peptide binding. Potency, µM (doses to about 57.1 µM), without a hit: at the top dose activity, negative = inhibition, hits mostly inhibitors; further: on the % scale 0 is the no-effect control and ±100 the full control effect; nearly all actives have a fitted effect of over 60% in size
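AlphaScreen proximity signal between nickel-chelate acceptor and streptavidin donor beads (final 10 ug/mL) reports binding of 50 nM L3MBTL1 to 75 nM biotin-H3 K9me1 peptide; complex incubated with compounds 30 min at room temperature; cefsulodin titration as control.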
GoLoco inh red: inhibitors of human Gai1-RGS12 GoLoco interaction (red fluorophore); Gai1:RGS12 GoLoco peptide FP, rhodamine, 10 min; 230,000 compounds, 0.44% hits; Potency, µM (top dose mostly 61.6 µM), for the others: at the top dose activity, negative = inhibition, usual class: inhibitors; AID 880; P63096; active means well fitted inhibition curve with a large enough effect, not every such curve was filed as active; inactive means no such curve, though single readings can be large or run the other way; further: on the % scale 0 is the no-effect control and ±100 the full control effect; nearly all actives have a fitted effect of over 30% in size
Target sequence (P63096 whole entry, looked up): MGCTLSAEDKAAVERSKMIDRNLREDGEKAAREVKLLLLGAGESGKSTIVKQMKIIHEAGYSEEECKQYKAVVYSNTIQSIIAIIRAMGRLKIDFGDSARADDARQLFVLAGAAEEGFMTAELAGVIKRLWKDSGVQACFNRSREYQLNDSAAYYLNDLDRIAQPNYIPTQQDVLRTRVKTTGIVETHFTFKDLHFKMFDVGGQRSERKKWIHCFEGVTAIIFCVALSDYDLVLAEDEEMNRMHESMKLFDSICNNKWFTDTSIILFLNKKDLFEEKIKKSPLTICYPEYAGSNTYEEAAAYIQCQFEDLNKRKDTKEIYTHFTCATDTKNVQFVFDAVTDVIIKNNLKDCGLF
RECQ1 inh-1: blocks DNA unwinding by human RECQ1 | P46063 | RECQ1 DNA unwinding, red fluorescence kinetic read | Potency, µM (titrated, usually from 57.3 µM), inactives show at the top dose activity, negative = inhibition, usual class: inhibitors | 240,000 compounds, 0.54% hits;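 further: plate controls were vehicle for no effect and no enzyme for full effect; nearly all actives have a fitted effect of over 30% in size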
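RECQ1T1 50 nM; forked duplex (20 bp + 30-nt ss tails) 200 nM, ATP 2 mM final; pH 8.0, 2 mM MgCl2, 2.5 ug/ml poly(dI-dC); 15 min compound preincubation; discontinuous kinetic read over 2 h at RT.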
BLM inh-2: BLM (human) helicase inhibition, confirmation. 220 compounds, 40% hits. Potency, µM, inactives show max response, negative = inhibition, actives largely listed as inhibitors. BLM DNA unwinding, fluorescence quenching, biochemical. shares compounds with BLM inh-1;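 further: strand separation dequenches TAMRA so unwinding raises red fluorescence; series mostly up to about 69 µM; on the % scale 0 is the no-effect control and ±100 the full control effect; nearly all actives have a fitted effect of over 45% in size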
RECQ1 inh conf: confirmation of human RECQ1 helicase inhibitors. 610 compounds, 28% hits. Potency, µM (top dose mostly 229 µM), inactives show at the highest dose activity change, negative = inhibition, usual class: inhibitors. AID 2708. shares compounds with RECQ1 inh-1. RECQ1 helicase DNA unwinding, fluorescence; further: on the % scale 0 is the no-effect control and ±100 the full control effect; nearly all actives have a fitted effect of over 45% in size
ADP FP counter: displaces ADP in a fluorescence polarization counter-screen for RECQ1 hits | shares compounds with RECQ1 inh-1 | ADP fluorescence polarization displacement counterscreen | Potency, µM (top dose mostly 228 µM), without a hit: at the top dose activity change, negative = inhibition, most hits filed as inhibitors | 530 compounds, 27% hits | AID 2711; further: on the % scale 0 is the no-effect control and ±100 the full control effect; nearly all actives have a fitted effect of over 45% in size
RECQ1 inh-2: RECQ1 helicase inhibition confirmed, round 2; shares compounds with RECQ1 inh-1; recombinant RECQ1 DNA unwinding, red fluorescence; Potency, µM (doses to about 119 µM), for inactives: at the top dose activity, negative = inhibition, actives largely listed as inhibitors; 1,100 compounds, 15% hits; AID 504841; further: on the % scale 0 is the no-effect control and ±100 the full control effect; nearly all actives have a fitted effect of over 50% in size
L3MBTL1 inh-2: L3MBTL1 binding inhibition validated; shares compounds with L3MBTL1 inh-1; L3MBTL1 methyl-lysine binding inhibition, biochemical qHTS; Potency, µM, hits mostly inhibitors; 500 compounds, 91% hits; further: nearly all actives have a fitted effect of over 70% in size
AlphaScreen ctr2: AlphaScreen signal inhibition, L3MBTL1 hit counter-screen; AID 602224; Potency, µM (highest dose often 57.1 µM), for inactives: at the highest dose activity change, negative = inhibition, actives largely listed as inhibitors; AlphaScreen counterscreen, signal inhibition; 500 tested, under 10 active; shares compounds with L3MBTL1 inh-1; further: 0% is about no effect
The depositor's hits bear a star; i = inactive; ? = inconclusive; . = no result shown; ! = a repeat was not active; [ ] = remark or other dose. Only a selection was taken, and hits are over-represented in it overall. Unless noted, the call rests on the fitted dose curve; in most records, active means well fitted curve in the direction sought with a large enough effect; inconclusive means small, poorly fitted or top-dose-only effect, or another doubt; inactive means no such curve, though single readings can be large; an effect the other way counts as inactive or inconclusive. Potency means the concentration at half of the fitted maximal effect.

SMILES	JMJD2E inh	APE1 inh	BLM inh-1	L3MBTL1 inh-1	GoLoco inh red	RECQ1 inh-1	RECQ1 inh conf	ADP FP counter	RECQ1 inh-2	others
O=C(O)C1CSC(c2ccco2)N1 (stereo not drawn)	?	14µM*	25µM*	44%	-24%	32µM*	.	.	.	BLM inh-2=3%
Cc1ccc(/C=N/Nc2cc(C)nc(NCc3ccccc3)n2)cc1	-17%	2%	-14%	-23%	-3%	-17%	.	.	.
O=C(CSc1nnc(-c2ccco2)n1Cc1ccccc1)c1ccc(F)cc1	-6%	1%	-13%	-22%	147%	?	.	.	-17%
Cc1nc(SC(C)C(=O)Nc2ccccc2Cl)cc(-c2ccccc2)n1 (stereo not drawn)	.	.	-9%	.	.	.	.	.	.
CC(Sc1nnc(COc2ccc(Cl)cc2)n1Cc1ccccc1)C(=O)O (stereo not drawn)	2%	4%	3%	5%	4%	-1%	17%	1%	.
Cc1ccccc1C(C(=O)NCc1ccco1)N(CC1CCCO1)C(=O)Cn1nnc2ccccc21 (stereo not drawn)	5%	-1%	1%	30%	-2%	-3%	.	.	.
CC(C)CN(C(=O)COC(=O)c1cc2c(s1)CCC2)C1CCS(=O)(=O)C1 (stereo not drawn)	?	13µM*	25µM*	20µM*	5%	?	.	.	.	BLM inh-2=?
COc1ccc(/C=C2\SC(=S)N(CC3CCCO3)C2=O)cc1 (stereo not drawn)	-5%	3%	-12%	-3%	59%	-16%	.	.	.
O=C(CSc1ccc2nnc(-c3ccccc3)n2n1)NCc1ccco1	-7%	?	-5%	-11%	-1%	-4%	.	.	.
CC(=O)Nc1ccc(NC(=O)C(Cc2ccccc2)N2Cc3ccccc3C2=O)cc1 (stereo not drawn)	.	.	-1%	.	.	.	.	.	.
O=C(NC(Cc1c[nH]c2ccccc12)C(=O)O)/C(=C\c1ccccc1)NC(=O)c1ccccc1 (stereo not drawn)	.	73%	-4%	.	.	.	.	.	.
O=C(Nc1ccccc1C(=O)O)c1ccc(NC(=O)c2ccc(Br)o2)cc1	1%	13%	-1%	.	14%	-5%	.	.	.
CCCN(C(=O)c1cc2c(s1)CCC2)c1c(N)n(Cc2ccccc2)c(=O)[nH]c1=O	-25%	?	14µM*	18µM*	25%	22µM*	40µM*	17%[91.9 µM]	-11%	BLM inh-2=?;L3MBTL1 inh-2=5.3*;AlphaScreen ctr2=8%
CC(C)c1ccc(C2=NC(c3ccncc3)=Nc3ccc(F)cc3N2)cc1	.	.	-7%	.	.	.	.	.	.
O=C(c1cc(C(F)(F)F)cc(C(F)(F)F)c1)N1CCC2(CC1)CN(c1ncccn1)C2	.	2%	2%	.	1%	i	.	.	.
CCOC(=O)c1cc2c(=O)n3ccccc3nc2n(CC2CCCO2)c1=NC(=O)c1ccccc1OCC (stereo not drawn)	.	.	1%	.	.	.	.	.	.
CCOC(=O)/C=C/C(=O)OCC(=O)Nc1ccc(Cl)cn1	11%	25%	-7%	.	74%	2%	.	.	.
COc1ccc([C@H]2Oc3cc(O)cc(O)c3C(=O)C2[C@@H]2C(=O)c3c(O)cc(O)cc3O[C@@H]2c2ccc(OC)cc2)cc1 (stereo partly drawn)	-21%	-6%	?	.	17%	-11%	.	.	.
O=c1[nH]nc(CNc2ccc(O)cc2)c2ccccc12	?	?	35µM*	.	-29%	14µM*	15%[114 µM]	40µM*	-8%	BLM inh-2=-3%
CNC(=O)COC(=O)c1cc(-c2ccco2)nc2ccccc12	?	?	16µM*	28µM*	6%	22µM*	.	.	?	BLM inh-2=?;L3MBTL1 inh-2=3.4*;AlphaScreen ctr2=2%
COc1ccc(C(=O)CC(=O)c2ccc(OC)cc2)cc1	.	24%	-3%	9%	.	.	.	.	.
C=CCN1C(=O)CSC1=Nc1ccc(C(=O)O)cc1	.	-8%	1%	6%	.	.	.	.	.
CC1CCC2(CC1)NC(=O)N(CC(=O)Nc1sc3c(c1C(N)=O)CCC3)C2=O (stereo not drawn)	?	?	?	28µM*	86%	32µM*	.	.	?	L3MBTL1 inh-2=3.8*;AlphaScreen ctr2=6%
CC(C)c1nc(N2CCN(C(=O)c3ccccc3)CC2)c(C#N)c2c1COC(C)(C)C2	?	0%	-1%	26%[11.4 µM]	6%	i	.	.	.
CCc1nn2c(=O)cc(COC(=O)c3ccco3)nc2s1	.	.	2%	.	.	.	.	.	.
SMILES	JMJD2E inh	APE1 inh	BLM inh-1	L3MBTL1 inh-1	GoLoco inh red	RECQ1 inh-1	RECQ1 inh conf	ADP FP counter	RECQ1 inh-2	others
O=C(NCCC1=CCCCC1)C1CCN(C(=O)N2CCOc3ccc(Cl)cc32)CC1	.	.	3%	.	.	.	.	.	.
Nc1c(S(=O)(=O)O)cc(Nc2ccc(Cl)cc2)c2c1C(=O)c1ccccc1C2=O	.	?	?	.	.	32µM*	.	.	50µM*
C=CCn1c(NC(=O)c2ccc(Br)o2)c(S(=O)(=O)c2ccccc2)c2nc3ccccc3nc21	?	?	?	?	6%	?	.	.	-13%
O=C(N/N=C1/C[C@@H](O)[C@@H](O)[C@@H]2[C@@H]3C(=O)N(C[C@@H]4CCCO4)C(=O)[C@H]3CC[C@H]12)OCc1ccccc1	.	?	1%[12.4 µM]	.	.	-10%[11.5 µM]	.	.	.
CCOC(=O)C1CCN(c2nc3ccccc3n2CC(=O)c2ccccc2)CC1	-3%	0%	20µM*	-9%	-92%	i	.	.	.	BLM inh-2=-2%
COc1cc(-c2no[n+]([O-])c2C#N)cc(OC)c1OC	.	-4%	.	.	.	.	.	.	.
CCn1ncc(Cl)c1C(=O)Nc1ccc2c(c1)CCC2	.	13%	25µM*	.	.	.	.	.	.	BLM inh-2=18µM*
